Potency data for 33 compounds are collected here from PubChem BioAssay (Tox21).

Records with an inconclusive call do not appear. Active and inactive are the calls of the source. Unless noted, the call rests on the fitted dose curve; in most records, active means well fitted curve in the direction sought with a large enough effect in the repeat runs; inconclusive means weak or mixed curves; inactive means no such curve, though single readings can be large; an effect the other way counts as inactive or inconclusive.

Test [1] has as its target Aryl hydrocarbon receptor (Homo sapiens) (UniProt P35869). The test is described as follows: qHTS assay to identify small molecule that activate the aryl hydrocarbon receptor (AhR) signaling pathway (AID 743085).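 Further: HG2L7.5c1 human HepG2 liver cells with stably integrated DRE-driven firefly reporter; nearly all actives have a fitted effect of over 15% in size.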 The following applies: HepG2 AhR-luc (HG2L7.5c1), luciferase, 24 h; series mostly up to 70.3 µM. A digest of the protocol:
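Measured in HG2L7.5c1 cells: CellTiter-Fluor signal (30 min incubation, 37C) for viability, then luciferase luminescence (30 min, room temperature). Compound contact time was 24 h at 37C, following a 5 h pre-incubation.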

The nature of test [2]: qHTS assay for small molecule agonists of the antioxidant response element (ARE) signaling pathway - cell viability counter screen (AID 743203; calls by dose curve; further: nearly all actives have a fitted effect of over 55% in size; further: potency means the concentration at half of the fitted maximal effect). The following applies: ARE-bla HepG2 viability, CellTiter-Glo luminescence, 16 h; series mostly up to 73.3 µM. A digest of the protocol:
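Viability counter screen: CellTiter-Glo luminescence, read after 30 min at room temperature, in ARE-bla HepG2 wells. Compound exposure lasted 16 h at 37C/5% CO2, following a 5 h pre-incubation of the cells after plating.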
A general note: In qHTS, concentration-response curves come from the screen itself.

Test [3] is described as follows: qHTS assay for small molecule activators of the heat shock response signaling pathway - cell viability counter screen (AID 743209). Further: nearly all actives have a fitted effect of over 50% in size. Further: potency means the concentration at half of the fitted maximal effect. The following applies: HSE-bla HeLa viability, CellTiter-Glo luminescence, 5 h; series mostly up to 62.6 µM. A digest of the protocol: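 Cytotoxicity counter screen run in the same wells as the heat-shock bla reporter assay: HeLa HSE-bla cells, 5 h compound exposure at 37 C, viability read by CellTiter-Glo luminescence.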

Test [4] is described as follows: qHTS assay to identify small molecule agonists of the peroxisome proliferator-activated receptor delta (PPARd) signaling pathway - cell viability counter screen (AID 743211). Further: nearly all actives have a fitted effect of over 55% in size. Further: potency means the concentration at half of the fitted maximal effect. The following applies: PPARd-bla HEK293H viability, CellTiter-Glo luminescence, 17 h; series mostly up to 62.6 µM. In short, it runs like this:
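Following 5 h plating at 37 C and 5% CO2, PPARd UAS-bla HEK293H cells took up test compounds for 17 h. Viability was quantified by luminescence 30 min after CellTiter-Glo addition at room temperature.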

A short description of test [5]: qHTS assay to identify small molecule that activate the aryl hydrocarbon receptor (AhR) signaling pathway - cell viability counter screen (AID 743086). Further: nearly all actives have a fitted effect of over 45% in size. Further: potency means the concentration at half of the fitted maximal effect. The following applies: HepG2-AhR-luc viability, CellTiter-Fluor, 24 h; series mostly up to 70.3 µM. A digest of the protocol:
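Cytotoxicity counter screen: CellTiter-Fluor signal (30 min, 37 C) in 4000 HepG2 cells/well carrying the DRE-luciferase reporter, following 24 h compound exposure at 37 C.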

A short description of test [6]: qHTS assay to identify small molecule antagonists of the peroxisome proliferator-activated receptor gamma (PPARg) signaling pathway - cell viability counter screen (AID 743194). Further: nearly all actives have a fitted effect of over 55% in size. Further: potency means the concentration at half of the fitted maximal effect. The following applies: PPARg-bla HEK293H viability, CellTiter-Glo luminescence, 17 h, co-treated with 50 nM rosiglitazone; series mostly up to 62.6 µM. A digest of the protocol:
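Viability was measured as CellTiter-Glo luminescence in GeneBLAzer PPARg UAS-bla HEK293H cells. These cells had been exposed 17 h at 37 C to compounds together with rosiglitazone at 50 nM final, with the beta-lactamase readout taken in the same wells.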

A short description of test [7]: qHTS assay for small molecule activators of the heat shock response signaling pathway (AID 743210; active means well fitted activation curve with a large enough effect in the signal ratio in the repeat runs, with a control signal flat, not every such curve was filed as active; the % refers to the signal ratio;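 further: HeLa cells with beta-lactamase reporter driven by heat shock elements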). The following applies: HeLa HSE-bla reporter, beta-lactamase ratio, 5 h; series mostly up to 62.6 µM. In short, it runs like this:
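Fluorescence from a cleaved B/G FRET substrate (2.5 h, room temp) reports HSE-driven beta-lactamase in HeLa cells treated 5 h at 37 C with DMSO-dissolved compounds.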

Test [8] addresses Peroxisome proliferator-activated receptor gamma (Homo sapiens) (UniProt P37231). Kind of test: qHTS assay to identify small molecule agonists of the peroxisome proliferator-activated receptor gamma (PPARg) signaling pathway (AID 743094; active means well fitted activation curve with a large enough effect in the signal ratio in the repeat runs, not every such curve was filed as active; the % refers to the signal ratio). The following applies: HEK293H PPARg-UAS-bla, beta-lactamase FRET ratio, 17 h; series mostly up to 57 µM. In short, it runs like this:
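Agonist activity was taken from a beta-lactamase reporter (FRET substrate, 1 h at room temperature) in HEK293H cells carrying a PPARg UAS-bla construct. Compounds in DMSO were incubated 17 h at 37C after a 5 h cell pre-incubation.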

Test [9] can be described thus: qHTS assay for small molecule agonists of the antioxidant response element (ARE) signaling pathway (AID 743202; active means well fitted activation curve with a large enough effect in the signal ratio in the repeat runs, not every such curve was filed as active; the % refers to the signal ratio; further: potency means the concentration at half of the fitted maximal effect). The following applies: HepG2 ARE-bla reporter, beta-lactamase FRET, 16 h; series mostly up to 73.3 µM. A digest of the protocol: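 Beta-lactamase reporter activity, read as fluorescence intensity, reflects ARE/Nrf2 pathway induction in HepG2 cells after 16 h compound exposure at 37 C; substrate loading was 2 h at room temperature.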

The target of test [10] is Peroxisome proliferator-activated receptor gamma (Homo sapiens) (UniProt P37231). The test is described as follows: qHTS assay to identify small molecule antagonists of the peroxisome proliferator-activated receptor gamma (PPARg) signaling pathway (AID 743191; calls by dose curve; further: nearly all actives have a fitted effect of over 30% in size; further: potency means the concentration at half of the fitted maximal effect). The following applies: HEK293H PPARg-UAS-bla, beta-lactamase ratio, antagonist, 17 h; series mostly up to 62.6 µM. In short, it runs like this: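 Beta-lactamase reporter under UAS control in HEK293H PPARg-bla cells; compound treatment 17 h at 37C. Read-out: fluorescence intensity after 1 h room-temperature incubation with LiveBLAzer B/G FRET substrate.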
Peroxisome proliferator-activated receptor gamma (Homo sapiens), sequence (P37231 whole entry, looked up): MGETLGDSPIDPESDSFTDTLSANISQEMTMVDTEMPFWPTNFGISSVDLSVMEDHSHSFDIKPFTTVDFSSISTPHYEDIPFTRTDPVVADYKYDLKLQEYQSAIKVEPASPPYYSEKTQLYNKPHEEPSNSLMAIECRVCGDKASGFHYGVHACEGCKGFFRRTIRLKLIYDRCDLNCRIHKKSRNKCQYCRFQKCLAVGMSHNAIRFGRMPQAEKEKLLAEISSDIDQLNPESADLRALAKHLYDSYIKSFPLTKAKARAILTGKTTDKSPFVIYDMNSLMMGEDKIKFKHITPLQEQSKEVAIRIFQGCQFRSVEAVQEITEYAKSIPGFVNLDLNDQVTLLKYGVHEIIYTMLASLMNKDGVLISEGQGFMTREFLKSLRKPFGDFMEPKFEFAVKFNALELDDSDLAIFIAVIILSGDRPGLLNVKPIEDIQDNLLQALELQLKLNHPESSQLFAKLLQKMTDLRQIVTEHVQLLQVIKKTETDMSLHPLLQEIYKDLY

Aryl hydrocarbon receptor (Homo sapiens), sequence (P35869 whole entry, looked up): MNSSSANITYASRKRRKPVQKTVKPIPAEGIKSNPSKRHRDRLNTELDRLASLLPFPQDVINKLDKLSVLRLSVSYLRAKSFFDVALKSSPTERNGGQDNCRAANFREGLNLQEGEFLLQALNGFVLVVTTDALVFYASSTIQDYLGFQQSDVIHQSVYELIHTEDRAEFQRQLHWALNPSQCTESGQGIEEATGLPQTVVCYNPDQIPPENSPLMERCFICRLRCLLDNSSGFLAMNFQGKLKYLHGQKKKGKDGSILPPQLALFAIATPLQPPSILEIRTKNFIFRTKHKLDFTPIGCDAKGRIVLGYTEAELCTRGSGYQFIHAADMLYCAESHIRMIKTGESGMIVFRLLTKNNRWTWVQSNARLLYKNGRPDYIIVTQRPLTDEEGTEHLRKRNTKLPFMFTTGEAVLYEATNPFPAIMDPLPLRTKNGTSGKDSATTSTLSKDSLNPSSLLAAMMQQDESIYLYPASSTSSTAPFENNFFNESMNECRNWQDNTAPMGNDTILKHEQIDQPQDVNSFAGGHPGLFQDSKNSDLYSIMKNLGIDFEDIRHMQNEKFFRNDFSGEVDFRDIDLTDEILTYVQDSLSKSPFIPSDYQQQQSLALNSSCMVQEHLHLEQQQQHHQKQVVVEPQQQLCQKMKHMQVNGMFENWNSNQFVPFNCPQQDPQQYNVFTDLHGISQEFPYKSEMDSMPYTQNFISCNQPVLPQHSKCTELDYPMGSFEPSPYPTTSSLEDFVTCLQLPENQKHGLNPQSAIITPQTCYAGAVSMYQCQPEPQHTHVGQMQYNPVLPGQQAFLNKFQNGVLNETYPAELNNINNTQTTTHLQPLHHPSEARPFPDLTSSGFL

On to `O=C1C=CC(=O)N1`, for which the Potency result in test [1] was “inactive”. Moreover, the Potency is 62.8 µM (active) in [2], 20 µM (active) in test [3] and 40 µM (active) in test [4].

For `[Cl][Au]([Cl])[Cl]`, the Potency entry in test [1] is “inactive”. The Potency is 0.77 µM (active) in [2] and 3.09 µM (active) in test [4].

Regarding `CC[C@H]1O[C@]2(CC[C@@H]1C)C[C@@H]1C[C@@H](C/C=C(\C)C[C@@H](C)/C=C/C=C3\CO[C@@H]4[C@H](O)C(C)=C[C@@H](C(=O)O1)[C@]34O)O2`, the Potency entry in test [1] is “inactive”. For the same compound, the Potency in [2] is 21.5 µM (active); in test [3] it was 6.85 µM (active); in [4], 17.2 µM (active).

Turning to `Cc1ccc2oc(CN(Cc3ccccc3)C(=O)Nc3c(F)cc(F)cc3F)c(-c3ccc(Cl)cc3)c2c1`, the Potency entry in test [5], in test [6], in test [2], in [3] and in test [4] was “inactive” in each case.

On to `COc1cccc2c1C(=O)c1c(O)c3c(c(O)c1C2=O)C[C@@](O)(C(=O)CO)C[C@@H]3O[C@H]1C[C@H](N)[C@H](O[C@@H]2CCCCO2)[C@H](C)O1`, for which the Potency in test [5] was 6.68 µM (active). In addition, the Potency result in test [7] and in test [4] was “inactive” each time.

For the compound `CCCCC(CC)COC(=O)c1ccccc1C(=O)O` (configuration not stated), the Potency entry in test [5], in [6] and in test [2] was “inactive” each time.

Take `Oc1ccc(C2(c3ccc(O)cc3)CC3CC2C2CCCC32)cc1` (configuration not stated): the Potency result in [1] was “inactive”. The Potency was 58.7 µM (active) in test [2], 52.8 µM (active) in test [3] and 14.9 µM (active) in test [4].

`CCCCCCCCCCCCCCCCCC[N+](C)(C)C`: in test [5], the Potency result was “inactive”. In addition, the Potency was 27.6 µM (active) in [6], 48.7 µM (active) in [2], 34.8 µM (active) in test [3] and 13.8 µM (active) in test [4].

As for `CC(C)c1ccc2c(c1)CC[C@H]1[C@](C)(CN)CCC[C@]21C`, the Potency entry in test [1] is “inactive”. Also, the results for the Potency in [2], in test [3] and in test [4] were 6.86 µM (active), 19.5 µM (active) and 11 µM (active), respectively.

For the compound `C=CC(=O)OCC(CO)(COCC(COC(=O)C=C)(COC(=O)C=C)COC(=O)C=C)COC(=O)C=C`, the Potency entry in test [1] was “inactive”. Further, the Potency was 8.53 µM (active) in test [2], 2.72 µM (active) in [3] and 3.05 µM (active) in test [4].

Consider `CCCCCCCCCCn1cc[n+](CCCCCCCCCC)c1C`, for which the Potency entry in test [1] is “inactive”. In addition, the values for the Potency in [2], in [3] and in test [4] were 19.4 µM (active), 21.9 µM (active) and 7.77 µM (active), respectively.

Consider `CCOC(=O)O[C@H](C)OC(=O)c1ccc2c(c1)cc(C(=O)NC1CCN(C(C)C)CC1)n2Cc1cc(-c2ccc(Cl)s2)on1`, for which the Potency entry in [1] was “inactive”. For the same compound, the Potency in [2] is 22.7 µM (active); in test [3], 22.9 µM (active); in test [4], 8.14 µM (active).

Consider `O=C(Nc1ccc(Oc2ccc(Cl)cc2)c(Cl)c1)c1cc(I)cc(I)c1O`, for which the Potency result in test [8] was “inactive”.

On to `CCCCCCCCOc1ccccc1C(=O)Nc1ccc(C(=O)OCC[N+](C)(CC)CC)cc1`, for which, in test [1], the Potency entry is “inactive”. In addition, the Potency is 29.8 µM (active) in test [2] and 26.6 µM (active) in test [4].

As for `O=C(Oc1ccccc1)c1ccccc1C(=O)Oc1ccccc1`, the Potency result in test [5], in test [6], in [2], in test [3] and in [4] was “inactive” each time.

As for `CC(C)OC(=O)c1cc2c(OCC(O)CNC(C)(C)C)cccc2[nH]1` (configuration not stated), the Potency result in test [5], in test [2], in test [3] and in test [7] was “inactive” each time.

Turning to `COc1cccc(N)c1`, the Potency entry in test [2], in test [3], in test [7] and in test [4] was “inactive” in each case.

With `N=C1N=C(N)c2ccccc21`, in test [6], the Potency result is “inactive”. Also, the Potency in test [9] was 19.3 µM (active); in test [2] it was 54.5 µM (active); in [3] it was 49 µM (active).

With `CC1=C(C(=O)OC(C)C)C(c2cccc([N+](=O)[O-])c2)C(C(=O)OC2CN(C(c3ccccc3)c3ccccc3)C2)=C(N)N1` (configuration not stated), the Potency in [6] was 23.7 µM (active); in test [2], 23.7 µM (active); in test [3] it was 10.6 µM (active); in test [4], 11.9 µM (active).

Regarding `CCC(CN)=C(c1ccccc1)c1ccccc1`, the Potency entry in test [6], in test [9], in test [2], in test [3] and in test [7] was “inactive” in each case. Further, the Potency in test [4] is 29.8 µM (active).

With `CC(C)(C)C1CCC(CC2=C(O)c3ccccc3C(=O)C2=O)CC1` (configuration not stated), the Potency in [9] was 2.11 µM (active). Moreover, the Potency entry in test [2], in test [3], in test [7] and in test [4] was “inactive” each time.

On to `Nc1cc(C(F)(F)F)ccc1S`, for which the Potency entry in [10], in test [6], in test [9], in test [2] and in test [3] was “inactive” in each case.

`N#CC1(c2ccc(F)cc2)CCC(=O)CC1`: the Potency result in test [10], in test [6], in test [9], in test [2], in [3] and in test [7] was “inactive” throughout. The Potency entry in test [4] is “inactive”.

Regarding `COc1cc(-c2ccc(N=C=O)c(OC)c2)ccc1N=C=O`, the Potency result in test [8], in [6], in test [2], in test [3], in test [7] and in test [4] was “inactive” throughout.

Take `CCc1cc(SCc2sc(-c3ccc(C(F)(F)F)cc3)nc2CN2CCN(c3ccc(OC)cc3)CC2)ccc1OCC(=O)O`: the Potency in [6] was 24.5 µM (active); in test [2], 15.4 µM (active); in [3], 24.5 µM (active); in test [4] it was 7.76 µM (active).

As to `CCC(C)Nc1ccc(NC(C)CC)cc1` (configuration not stated), the Potency in [6] is 12.5 µM (active); in [2] it was 7.84 µM (active); in test [3], 22.3 µM (active); in [4], 12.5 µM (active).

On to `Nc1nc2ccccc2n1Cc1ccc(F)cc1`, for which the Potency entry in test [2] and in test [3] was “inactive” throughout.

As for `CCCCCOc1ccccc1/C(=C\SC)n1ccnc1`, the Potency in test [10] is 29.8 µM (active). For the same compound, the Potency entry in test [6], in [2] and in test [3] was “inactive” each time.

Consider `O=c1[nH]sc2cc(Cl)ccc12`, for which the Potency entry in [6] and in test [2] was “inactive” each time. Also, the Potency in test [4] was 26.6 µM (active).

For the compound `CN(C)[C@@H]1C(=O)C(C(N)=O)=C(O)[C@@]2(O)C(=O)C3=C(O)c4c(O)cccc4C[C@H]3C[C@@H]12`, the Potency result in test [2], in test [3] and in [4] was “inactive” each time.

On to `Nc1ccc2c3c(cccc13)-c1ccccc1-2`, for which the Potency in test [6] was 49.5 µM (active); in test [4], 55.5 µM (active). The Potency result in test [2] and in test [3] was “inactive” in each case.

For the compound `CCCCCCCCOC(=O)c1ccc(O)cc1`, the Potency result in test [6] and in [9] was “inactive” in each case. In addition, the Potency in test [4] is 48.8 µM (active).

For the compound `COC(=O)C1=C(C)NC(C)=C(C(=O)OCCc2ccc(N3CCN(C(c4ccccc4)c4ccccc4)CC3)cc2)C1c1cccc([N+](=O)[O-])c1` (configuration not stated), the Potency entry in test [6], in test [2], in test [3] and in [4] was “inactive” throughout.
